TRPM1 prom inh = reduces MITF-dependent TRPM1 promoter luciferase signal | actives 0.83% (n = 330,000) | SK-MEL-5 TRPM1 promoter luciferase, 24 h | AID 488899 | inhibition, % at 12.5 µM;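 active = mean inhibition across replicates of 60% or more, whatever share of single replicates reaches that level; inconclusive = some that reach 60%, reason not given; inactive = mean inhibition across replicates below 60%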
LMP1 NFkB inh = Epstein-Barr LMP1 NF-kappaB reporter inhibition. LMP1-induced NF-kappaB luciferase reporter cells, luminescence. actives 0.69% (n = 350,000). inhibition, % at 12.5 µM; in the data active = inhibition above about 41%; inconclusive = no clear call, values can overlap the other calls
Shn3 inh set2 = reduces Shn3 3'UTR luciferase signal in osteoblasts. inhibition, % at 12.5 µM. actives 0.52% (n = 360,000). AID 588674. Clone20 osteoblast Shn3 3'UTR firefly luciferase, 24 h;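 active = mean inhibition of at least 75% with every replicate also reaching 75%; inconclusive = mean inhibition at least 75% but some replicate below; inactive = mean inhibition below 75%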
TROY NFkB inh = blocks TROY-dependent signaling in reporter cells; Q293 LMP1-TROYcd NF-kB luciferase reporter, 4 h; actives 0.98% (n = 360,000); inhibition, % at 10 µM;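 active = compounds whose plate-normalised and pattern-corrected inhibition of the luciferase reporter signal at the single screening dose is 50% or more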
TWEAK-Fn14 inh = blocks TWEAK-Fn14 interaction in a reporter cell assay; TWEAK-stimulated Fn14 reporter cells, luciferase luminescence, 8 h; inhibition, % at 10 µM; actives 2% (n = 360,000); in the data active = inhibition above about 50%
Peg3 prom inh = reduces Peg3 promoter-driven luciferase expression in HeLa. HeLa PEG-Prom luciferase reporter, luminescence, overnight. inhibition, % at 20 µM. actives 1.7% (n = 360,000). AID 588405;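 active = inhibition of at least 50% at 20 µM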
Numbers stand for hits; – = inactive; ? = inconclusive; · = not tested or not shown; ! = repeats disagree. In the library only some 4.1% were active in any assay of this set; here they are far more common.

SMILES | TRPM1 prom inh | LMP1 NFkB inh | Shn3 inh set2 | TROY NFkB inh | TWEAK-Fn14 inh | Peg3 prom inh
CC(=O)[C@H]1CC[C@H]2[C@@H]3C[C@H](C)C4=CC(=O)CC[C@]4(C)[C@H]3[C@@H](O)C[C@]12C | – | 57 | – | – | – | –
COc1cccc(C(=O)NCC(=O)OCC(=O)Nc2ncc(Cl)cc2Cl)c1 | – | – | – | – | 87.9 | –
CC1Oc2ccccc2C=C1/C=N/Nc1ccc(C(=O)O)cc1 (stereo not drawn) | – | – | – | – | 61.0 | –
CCCCNC(=S)N/N=C/c1cccc(OCC)c1O | – | – | – | – | – | –
CN1C[C@@H]2C[C@@H](C3=Cc4cc(Cl)ccc4OC3)N3CCC[C@@]23C1=O | – | – | – | – | – | –
COc1cc(-c2nc(-c3ccccc3)c(-c3cccs3)[nH]2)cc(OC)c1OC | – | – | – | – | 66 | –
Cc1ccccc1-n1ncc2c1CC(C)(C)CC2NC(=O)CCC(F)(F)F (stereo not drawn) | – | – | – | – | – | –
COc1cc(/C=N/NC(=O)c2nnn(-c3nonc3N)c2C(C)C)ccc1OCc1ccc(F)cc1 | – | – | – | – | 76 | –
COc1ccc(S(=O)(=O)N(CC(=O)NCc2ccncc2)c2cc(C)cc(C)c2)cc1OC | – | – | – | – | – | –
CCOC(=O)[C@@H]1[C@H]2COc3ccc(Br)cc3[C@@H]2N2C(=O)N(c3ccc(OC)cc3)C(=O)[C@@]12C | – | – | – | – | – | –
Cc1c(/C(O)=C2/C(=O)C(=O)N(Cc3cccnc3)C2c2cccs2)cnn1-c1ccccc1 (stereo not drawn) | – | – | – | 85 | 83 | –
CCOc1ncccc1C(=O)OCC(=O)c1ccc(C)c(C)c1 | – | – | – | – | – | –
Fc1ccccc1CNc1ncnc2sccc12 | – | – | – | – | – | –
Clc1ccc(-c2nc3ccccn3c2CN2CCCCC2)cc1 | – | – | – | 55 | 83 | –
N=c1c2c(-c3ccccc3)c(-c3ccccc3)n(Cc3ccccc3)c2ncn1CCCn1ccnc1 | 94 | – | – | – | – | 106
COc1ccc2c(c1)c(CC(=O)OCC(N)=O)c(C)n2C(=O)c1ccc(Cl)cc1 | – | – | – | 54 | – | –
C=C1CC(COc2cc(=O)oc3ccccc23)(c2ccccc2)OC1=O (stereo not drawn) | 94 | 67 | 97 | 58 | 67 | 106
CCOC(=O)C1CCN(C(=O)COc2cc(C)c(Br)cc2C)CC1 | – | – | – | · | 91 | –
COCCn1c(C)cc(C(=O)COC(=O)c2cccnc2SC)c1C | – | – | – | 69 | 68 | –
Cc1c(Cl)cccc1NC(=S)Nc1ccc2[nH]c(=O)[nH]c2c1 | – | – | – | – | – | –
c1ccc2c(c1)OCC(CNc1ncnc3sccc13)O2 (stereo not drawn) | – | – | – | – | 51 | –
Cc1ccccc1CN1[C@@H](Cc2ccccc2)COCCS1(=O)=O | – | – | – | – | – | –
COCCNC(=O)NC12CC3(C)CC(C)(CC(C)(C3)C1)C2 | – | 57 | – | – | – | –
O=C(N/N=C/c1ccc2c(c1)OCO2)c1cccs1 | – | – | – | – | – | –
CN(CC(=O)Nc1c(Cl)cccc1Cl)C(=O)C1=COCCO1 | – | – | – | – | – | –
SMILES | TRPM1 prom inh | LMP1 NFkB inh | Shn3 inh set2 | TROY NFkB inh | TWEAK-Fn14 inh | Peg3 prom inh
O=C(c1cccc(N2CCCC2=O)c1)N1CCN(c2ccccc2)CC1 | – | – | – | 76 | – | –
COc1cc(-c2nc(-c3ccc(NC(=O)c4ccc(Br)o4)cc3)no2)cc(OC)c1OC | – | – | – | – | 59 | –
CC(C)Sc1nc(SCC(=O)NCc2ccco2)c2c3c(sc2n1)COC(C)(C)C3 | – | – | – | 78.6 | 79.2 | –
CC(=O)Nc1cc(-c2ccc(C(=O)NC3CC3)cc2)cn2c(-c3cccc(C(F)(F)F)c3)cnc12 | · | · | – | – | – | –
Cc1ccc(-c2cnn(-c3ccccc3)c2N)cc1 | – | – | – | – | – | –
Cc1cccc(NC(=S)N/N=C/c2ccc(Cl)c([N+](=O)[O-])c2)c1 | – | – | – | – | – | 62
CCN(CC(=O)Nc1ccccc1C(F)(F)F)C(=O)c1ccc(-n2nc(C)c(CCC(=O)OC)c2C)cc1 | – | – | – | – | – | –
Cc1cc([N+](=O)[O-])nn1Cc1ccc(C(=O)N/N=C/c2ccc(N(C)C)cc2)cc1 | – | – | – | – | – | –
O=C(Nc1ccccc1)Nc1ncc([N+](=O)[O-])s1 | – | – | – | – | 81 | –
C[C@H](N)C(=O)N1CCC(C(=O)N[C@@H](Cc2ccccc2)C(=O)Nc2ccc(F)cc2)CC1 | – | – | – | – | – | –
CN(C)c1ccc2c(=O)c3ccccc3oc2n1 | · | · | – | – | 55 | –
Cc1ccc(Cn2c(CCC(=O)O)nc3ncccc3c2=O)cc1 | – | – | – | – | – | –
COc1cc(/C=C/C(=O)c2ccc(F)cc2)cc(OC)c1OC | – | – | – | – | 84 | –
Cc1ccc(C(=O)N2CCN(C34CC5CC(CC(C5)C3)C4)CC2)o1 | – | – | – | – | – | –
Cc1ccc2nc(NC(=S)NC(=O)c3ccc(OC(C)C)cc3)sc2c1 | – | – | – | – | – | –
O=C(CCS(=O)(=O)c1ccccc1)Nc1ccc(-c2nc3ccccc3s2)cc1 | – | – | – | – | – | –
COc1cccc2c1C(=O)c1c(O)c3c(c(O)c1C2=O)C[C@@](O)(C(=O)CO)C[C@@H]3O[C@H]1C[C@H](N)[C@H](O)[C@H](C)O1 | 86.9 | 83.7 | 92.0 | – | 86.6 | 94.6
COc1cc(NC(=S)N2CCCC(CO)C2)cc(OC)c1 (stereo not drawn) | – | – | – | – | 62 | –
CCC(CO)Nc1ncnc2c1cnn2-c1ccc(OC)cc1 (stereo not drawn) | · | – | – | – | 54 | –
COc1ccc(C(=O)NN(C)c2nc(-c3ccccc3)nnc2C(F)(F)F)cc1 | – | – | – | – | – | –
NC(=NCCCCCCN=C(N)/N=C(\N)Nc1ccc(Cl)cc1)/N=C(\N)Nc1ccc(Cl)cc1 | – | – | – | – | – | 101.6!
CCOc1ccc(Oc2cc(NC(=O)c3ccco3)cc([N+](=O)[O-])c2)cc1 | – | – | – | – | – | –
CCC(C)(C)NC(=O)C(c1ccc(OC)cc1)N(C(=O)CCC(=O)Nc1cc(C)on1)c1ccc(OC)c(OC)c1 (stereo not drawn) | – | – | – | – | – | –
Cc1nn(CCC#N)c2nc(-c3ccccc3)cc(C(F)(F)F)c12 | – | – | – | 51.7 | – | –
OC[C@H]1O[C@@H](n2cnc3c(NC4CCCC4)ncnc32)[C@H](O)[C@@H]1O | – | – | – | – | – | –
O=C(CN1CCSC1=O)N1CCN(S(=O)(=O)c2ccccc2)CC1 | – | – | – | – | – | –
CCC1CCCCN1C(=O)COC(=O)CN(C)S(=O)(=O)c1ccc(NC(C)=O)cc1 (stereo not drawn) | – | – | – | – | – | –
COc1ccc(-c2nc(-c3ccccn3)ncc2S(C)(=O)=O)cc1 | – | – | – | – | – | –
CN(C(=O)CSc1nc2ccccc2c(=O)n1C)C1CCS(=O)(=O)C1 (stereo not drawn) | – | – | – | – | – | –
Cc1ccc(C(=O)Nc2ccccc2[N+](=O)[O-])cc1S(=O)(=O)N1CCOCC1 | – | – | – | – | – | –
